The list is not random: actives were taken first. Their share in the collection is about 1.2%.
TrxR1 inh: inhibitors of rat thioredoxin reductase 1; O89049; recombinant rTrxR1, NADPH fluorescence consumption, selenite substrate; Potency, µM (doses to about 114 µM), for the others: top-dose activity change, negative = inhibition, actives largely listed as inhibitors; hit rate 1% among 390,000; also: potency is read from the fitted curve at half-maximal effect; % is scaled to controls: 0 for no effect and ±100 for the full control effect; nearly all actives have a fitted effect of over 65% in size
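Rat TrxR1 (90 nM in the dispensed reagent) was pre-reduced with 400 uM NADPH for 5 min at room temperature, then incubated with compound for 15 min. After 400 uM selenite was added, NADPH fluorescence (Ex 340/Em 450 nm) was followed for 8 min.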
TrxR1 substrate: rat thioredoxin reductase 1 substrate activity; O89049; purified TrxR1 substrate turnover, NADPH consumption readout; Potency, µM (highest dose often 114 µM), without a hit: at the top dose activity change, negative = substrate turnover; hit rate 0.01% among 390,000; also: potency is read from the fitted curve at half-maximal effect; % is scaled to controls: 0 for no effect and ±100 for the full control effect; nearly all actives have a fitted effect of over 50% in size
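Rat TrxR1, dispensed at 90 nM, was prereduced with 400 uM NADPH (final) for 5 min at ~22 deg C, then incubated with compound 15 min before 400 uM selenite. A first-read NADPH fluorescence drop versus no-compound background flagged substrates.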
NPSR antag: blocks cAMP signaling of the human neuropeptide S receptor; Q6W5P4; CHO-NPSR cells, cAMP TR-FRET, antagonist mode; Potency, µM (series often up to 38.3 µM), without a hit: top-dose activity change, negative = inhibition, actives largely listed as inhibitors; hit rate 1% among 220,000; also: potency is read from the fitted curve at half-maximal effect; % is scaled to controls: 0 for no effect and ±100 for the full control effect; nearly all actives have a fitted effect of over 50% in size
Target sequence (Q6W5P4 whole entry, looked up): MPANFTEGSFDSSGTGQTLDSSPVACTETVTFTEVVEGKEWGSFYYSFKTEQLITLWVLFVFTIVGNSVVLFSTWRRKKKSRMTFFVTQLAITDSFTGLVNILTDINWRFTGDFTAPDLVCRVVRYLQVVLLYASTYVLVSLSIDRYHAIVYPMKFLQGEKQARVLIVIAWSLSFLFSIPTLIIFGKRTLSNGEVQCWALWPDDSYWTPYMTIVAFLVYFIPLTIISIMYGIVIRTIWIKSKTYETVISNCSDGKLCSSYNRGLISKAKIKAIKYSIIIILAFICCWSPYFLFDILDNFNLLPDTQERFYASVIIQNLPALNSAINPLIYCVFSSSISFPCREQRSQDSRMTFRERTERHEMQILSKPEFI
GALK inh: blocks human galactokinase activity; Potency, µM (titrated, usually from 57.5 µM), without a hit: at the top dose activity change, negative = inhibition, actives largely listed as inhibitors; hit rate 0.007% among 270,000; P51570; Purified GALK, Kinase-Glo residual ATP luminescence; also: potency is read from the fitted curve at half-maximal effect; % is scaled to controls: 0 for no effect and ±100 for the full control effect
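Quantitative HTS: GALK 5 nM, ATP 35 uM, galactose 100 uM, 1 h room temperature, then luciferase-based ATP detection.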
TRb-SRC2 inh: confirmation of human TRb-SRC2 interaction inhibitors | shares compounds with TrxR1 inh | AlphaScreen TRb LBD-SRC2 peptide binding, luminescence | Potency, µM | hit rate 50% among 30 | AID 2444; calls by dose curve
HepG2 viability: counter-screen for TRb-SRC2 inhibitors: HepG2 cytotoxicity. shares compounds with TrxR1 inh. HepG2 viability, ATP luminescence (CellTiter-Glo), 72 h. Potency, µM. hit rate 50% among 40; calls by dose curve
AR SRC2 FP: disrupts human androgen receptor binding to SRC2 peptide. shares compounds with TrxR1 inh. calls only. 25 tested, under 10 active. AID 2448. AR-LBD Tx-SRC2-3 fluorescence polarization, 3 h; call rule not given here
PPARg-DRIP2 inh: selectivity of TRb-SRC2 inhibitors: human PPARgamma coactivator binding inhibition; shares compounds with TrxR1 inh; PPARg LBD / Texas Red DRIP-2 peptide, fluorescence polarization, 3 h; Potency, µM; 25 tested, under 10 active; AID 2449; calls by dose curve
VDR-SRC2 FP sel: selectivity of TRb-SRC2 inhibitors: human vitamin D receptor-SRC2 inhibition; shares compounds with TrxR1 inh; VDR LBD/SRC2-3 peptide, fluorescence polarization, 3 h; Potency, µM; 25 tested, under 10 active; calls by dose curve
TRb SRC2 FluoFP: TRb-SRC2 (human) inhibition, fluorescein FP confirmation; shares compounds with TrxR1 inh; TRb LBD / fluorescein-SRC2 peptide, fluorescence polarization; Potency, µM; 20 tested, under 10 active; AID 2487; call rule not given here
* = called active by the depositor; i = inactive; ? = inconclusive; . = no result shown; [ ] = another dose, or the depositor's remark. Unless noted, calls follow the shape of the dose curve; as a rule, active = well fitted curve in the direction sought with a large enough effect; inconclusive = small, poorly fitted or top-dose-only effect, or another doubt; inactive = no such curve, though single readings can be large; an effect the other way counts as inactive or inconclusive.

SMILES | TrxR1 inh | TrxR1 substrate | NPSR antag | GALK inh | others
Cc1ccc(CNC(=O)CSc2nc(=O)[nH]c3c2CCCC3)cc1 | 7%[57.1 µM] | -2%[57.1 µM] | . | .
CN(CC(=O)Nc1ccccc1Cl)C(=O)COC(=O)C1=COCCO1 | -8% | -9% | . | .
c1ccc2c(N=NN3CCCCC3)ccnc2c1 | 6% | -5% | . | .
Cc1cc(OCC(=O)OC(C)C(=O)Nc2ccc(N3CCOCC3)cc2)ccc1Cl (stereo unspecified) | 7% | -7% | . | .
CC(C)CCN(Cc1ccco1)C(=O)Cn1ncc2c([nH]c3ccccc32)c1=O | 11% | -2% | . | .
CCOC(=O)C1(Cc2cccc(OC)c2)CCCN(C(=O)c2ccc(OC)o2)C1 (stereo unspecified) | 50µM* | 4% | . | -6%
CCC12CN3CC(C)(CN(C1)C3c1c[nH]c3ccccc13)C2=O (stereo unspecified) | 10% | 0% | . | .
O=C(CCC(=O)N1CCN(c2ccccn2)CC1)c1cccs1 | 12% | 7% | . | .
CCC(C)S(=O)(=O)c1oc(-c2ccc(F)cc2)nc1S(=O)(=O)c1ccc(F)cc1 (stereo unspecified) | 2µM* | 12% | . | .
CCN(CC)c1ccccc1/C=C/[n+]1ccc(CCCCI)c2ccccc21 | ? | -1% | . | .
CCc1ccc(CNC(=O)CN2C(=O)c3cccnc3Oc3ccc(Cl)cc32)cc1 | 11% | -3% | . | .
CC1CCCCN1C(=O)COC(=O)c1ccc(S(C)(=O)=O)c([N+](=O)[O-])c1 (stereo unspecified) | 10µM* | -1% | . | . | TRb-SRC2 inh=19µM*;HepG2 viability=22µM*;AR SRC2 FP=i;PPARg-DRIP2 inh=i;VDR-SRC2 FP sel=i;TRb SRC2 FluoFP=9.1µM*
CS(=O)(=O)c1ccc(C(=O)OCC(=O)N2CC(=O)Nc3ccccc32)cc1[N+](=O)[O-] | 2.8µM* | 0% | . | . | TRb-SRC2 inh=10µM*;HepG2 viability=16µM*;AR SRC2 FP=i;PPARg-DRIP2 inh=15µM*;VDR-SRC2 FP sel=64µM*;TRb SRC2 FluoFP=2.8µM*
CCCC1CCN(C(=O)COC(=O)c2ccc(S(C)(=O)=O)c([N+](=O)[O-])c2)CC1 | . | . | . | . | HepG2 viability=6.6µM*
CCC(C)NC(=O)c1ccc2nc(-c3cccs3)c(-c3cccs3)nc2c1 (stereo unspecified) | 26% | 12% | . | .
CCOc1ccc(-c2nnc(SCC(=O)Nc3cccc(Cl)c3C)o2)cc1 | 5% | -7% | . | .
CCN1C=C(Cc2ccc(F)cc2)C2=C(C1)C(c1ccc(F)cc1)C(C#N)=C(N)O2 (stereo unspecified) | -32% | 9%[57.1 µM] | 10µM* | 0%
Oc1ccc(N=Nc2ccccc2)o1 | 32µM* | -11% | . | .
O=C(O)CC1CCC(=C(Cl)Cl)C1 (stereo unspecified) | 1µM* | 12% | -9%[46.1 µM] | 2%
CN(C)S(=O)(=O)c1cccc(NC(=O)COC(=O)c2ccc([N+](=O)[O-])o2)c1 | 25µM* | -7% | 13% | -3%
CCN1CCN(C(c2ccccc2Cl)c2c(O)cc(C)n(CCOC)c2=O)CC1 (stereo unspecified) | 10µM* | -2%[57.1 µM] | . | .
COc1cccc(/C=N/N2C(=O)CSC2=S)c1O | 18µM* | -13% | 8% | .
Cc1ccc(-n2nnnc2Sc2ccc(S(=O)(=O)NCCN(C)C)cc2[N+](=O)[O-])cc1 | ? | 4% | 14% | -3%
O=C(CC(Nc1ccccc1Cl)C(=O)O)c1ccccc1 (stereo unspecified) | 4.5µM* | 14%[57.1 µM] | -8% | -3%
O=C(O)CCc1ccc(-c2ccccc2)n1-c1ccc(C(=O)O)cc1 | 79µM* | 5% | . | 3%
CS(=O)(=O)c1ccc(C(=O)OCC(=O)N2Cc3ccccc3C2)cc1[N+](=O)[O-] | . | . | . | . | HepG2 viability=20µM*
